An excerpt weighted towards active compounds, which were near 19% of everything screened.
TDP1 cell CPT: qHTS for Inhibitors of human tyrosyl-DNA phosphodiesterase 1 (TDP1): qHTS in cells in presence of CPT | Potency, µM (titrated, usually from 46.2 µM), inactives show at the top dose activity change, negative = growth inhibition, actives largely listed as inhibitors | chicken DT40 Tdp1-/-;hTDP1 cells + 20 nM CPT, ATP luminescence, 48 h | AID 686979, 2013 | 420,000 compounds, 12% hits; further: potency means the concentration at half of the fitted maximal effect; nearly all actives have a fitted effect of over 55% in size
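Chicken DT40 Tdp1-/- cells complemented with human TDP1, 400 cells/well, exposed to compounds plus 20 nM camptothecin for at least 48 h at 37 C; viability read as ATP content by CellTiter-Glo luminescence.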
TDP1 cell noCPT: qHTS for Inhibitors of human tyrosyl-DNA phosphodiesterase 1 (TDP1): qHTS in cells in absence of CPT; DT40 Tdp1-/- hTDP1 cells, no CPT, ATP luminescence, 48 h; Potency, µM (highest dose often 46.2 µM), without a hit: top-dose activity change, negative = growth inhibition, most hits filed as inhibitors; 420,000 compounds, 15% hits; further: potency means the concentration at half of the fitted maximal effect; nearly all actives have a fitted effect of over 55% in size
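Chicken DT40 Tdp1-/- cells stably complemented with human TDP1 were seeded at 400 cells/well with DMSO in place of 20 nM camptothecin. After compound pinning, cells grew at least 48 hr at 37 °C; viability read by CellTiter-Glo luminescence.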
HT1080-NT tox: qHTS for induction of synthetic lethality in tumor cells producing 2HG: qHTS for the HT-1080-NT fibrosarcoma cell line | HT-1080-NT fibrosarcoma viability, CellTiter-Glo ATP luminescence, 48 h | Potency, µM (doses to about 46.1 µM), inactives show at the top dose activity, negative = less viability, hits mostly cytotoxic | 360,000 compounds, 1.6% hits;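 further: NT is the 2HG producing partner of a matched IDH1 knockdown line; potency means the concentration at half of the fitted maximal effect; 0% = DMSO-treated cells and -100% = media-only wells without cells; nearly all actives have a fitted effect of over 55% in size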
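A 48-hour cytotoxicity screen used HT-1080-NT cells plated 2 hours before compound delivery. ATP-based CellTiter-Glo luminescence measured viability, normalized to DMSO and no-cell controls.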
HT1080 IDH1KD tx: qHTS for induction of synthetic lethality in tumor cells producing 2HG: qHTS for the HT-1080-IDH1KD cell line | 360,000 compounds, 2% hits | HT-1080 IDH1 knockdown viability, ATP luminescence, 48 h | AID 686971, 2013 | Potency, µM (highest dose often 46.1 µM), without a hit: top-dose activity, negative = toxicity, most hits filed as cytotoxic;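 further: potency means the concentration at half of the fitted maximal effect; 0% = DMSO wells and -100% = cell-free medium wells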
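Luminescent ATP read-out (CellTiter-Glo, 10 min at room temperature) after 48 h compound exposure at 37 °C gave viability of IDH1-knockdown HT-1080 cells. Activity was normalised to DMSO and cell-free wells, then fitted as concentration-response curves.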
IL1B secr inh: qHTS for Inhibitors of Inflammasome Signaling: IL-1-beta AlphaLISA Primary Screen; 360,000 compounds, 4.7% hits; AID 743279, 2014; THP-1 LPS/ATP IL-1B secretion, AlphaLISA, 16 h; stronger effect = lower value; activity change, % at 57.5 µM; in the data active means activity change below about -50%; inconclusive means mostly about -30% to -49%
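THP-1 cells pretreated 1 hr with compounds (up to 57.5 uM final), then stimulated with LPS (250 ng/mL final) plus ATP (1.25 mM final); secreted IL-1B measured by AlphaLISA after 16 hr, decreased signal indicating inhibition.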
An asterisk follows results filed as active; ? = inconclusive; . = no result shown; [ ] = another dose, or the depositor's remark. Unless noted, the call rests on the fitted dose curve; in most records, active means well fitted curve in the direction sought with a large enough effect; inconclusive means small, poorly fitted or top-dose-only effect, or another doubt; inactive means no such curve, though single readings can be large; an effect the other way counts as inactive or inconclusive. Unless noted, on the % scale 0 is the no-effect control and ±100 the full control effect.

SMILES	TDP1 cell CPT	TDP1 cell noCPT	HT1080-NT tox	HT1080 IDH1KD tx	IL1B secr inh
O=C1CC(c2cccc(Cl)c2)c2cc3c(cc2N1)CCC3 (configuration not stated)	4.6µM*	2.9µM*	7.1µM*	?	37
CCCNC(=O)c1nn2c(C(F)(F)F)cc(-c3ccccc3)nc2c1Cl	?	?	?	-18%	-15
Cc1ccc2c(c1)N(CC(=O)NCCc1ccccc1)C(=O)c1cccnc1O2	8%	0%	1%	2%	22
CN(C)Cc1c(C(=O)N/N=C/c2ccncc2)nnn1-c1nonc1N	1%	-14%	17%	-3%	-21
CCc1nnc(NC(=O)CSc2nc3c(c(=O)n2C)SC(C)C3)s1 (configuration not stated)	?	21µM*	-8%	-1%	23
CC(C)(C)NC(=O)C[C@H]1C[C@H](C(=O)N2CCCCC2)[C@@]2(CCc3ccccc3)c3[nH]c4ccc(Cl)cc4c3CCN2C1=O	?	?	8%	2%	-4
CCc1ccc(OCC(=O)N/N=C(\C)c2ccc(O)cc2O)cc1	7.3µM*	2.6µM*	-21%	?	74
O=C(Cn1ccc(C(F)(F)F)n1)N=Nc1c(O)[nH]c2ccc(Br)cc12	-18%	-26%	6%	1%	29
Cc1cccc(Cl)c1NC(=S)NN	?	13µM*	3%	2%	-8
CC(=C\C(=O)O)/C(=C/c1ccco1)C(=O)O	-16%	20%	19%	5%	12
COc1ccc(S(=O)(=O)N(C)C[C@@H]2OCc3cn(nn3)CCCC(=O)N([C@H](C)CO)C[C@H]2C)cc1	-3%	16%	23%	25%	19
Cc1ccc2cc3c(N)nn(C(=O)c4cccc(F)c4)c3nc2c1	?	7.3µM*	.	.	.
Cc1ccccc1OC(=O)CSc1nnc(-c2cccs2)o1	-3%	-2%	.	.	.
O=C(NCCc1ccc(F)cc1)c1ccc(Cl)c(S(=O)(=O)N2CCOCC2)c1	?	-20%	-6%	-11%	0
O=C(Cc1cccc2ccccc12)N/N=C1\CCCc2ccccc21	?	16µM*	-14%	-22%	22
O=C(CSc1n[nH]c(-c2cccs2)n1)NCCc1ccccc1	?	?	-9%	-3%	25
Cc1cc(Br)cn2c(Cc3ccsc3)c(-c3ccco3)nc12	?	?	16µM*	23µM*	-7
COc1ccc(C2C(C(C)=O)=C(O)C(=O)N2c2ccccn2)cc1 (configuration not stated)	14%	-18%	0%	0%	4
COc1cccc(CC(=O)OCC(=O)c2cc(OC)c(OC)c(OC)c2)c1	-2%	7%	0%	0%	8
COc1ccc(Cl)cc1NC(=O)c1cc(=O)c2cc(C)cc(C)c2o1	3%	0%	.	.	.
C/C(CC(=O)Nc1ccc(N(C)C)cc1)=N\NC(=O)c1ccc(C(C)(C)C)cc1	-22%	-27%	-4%	-14%	4
CCCC1=[N+](CC(=O)c2ccccc2)CCn2c(C)ccc21	2.9µM*	2.1µM*	0%	-24%	?
NC(=O)COc1ccc(-c2noc(COc3ccc(Cl)cc3)n2)cc1	-13%	-13%	.	.	.
FC(F)Oc1ccc(NC(=S)NC2CCCCCCC2)cc1	?	?	?	?	-91*
O=C1CNC(=S)N1c1nc2ccccc2s1	12%	0%	2%	6%	12
SMILES	TDP1 cell CPT	TDP1 cell noCPT	HT1080-NT tox	HT1080 IDH1KD tx	IL1B secr inh
Cc1c(C(=O)N2CCCC2)c(S(=O)(=O)Nc2ccccc2Cl)c(C)n1C	2%	17%	-1%	0%	0
O=C(NNc1c2ccccc2nc2ccccc12)c1ccccc1Cl	-23%	?	0%	-7%	60
CCOc1ccc(-n2c(=O)c3c(C)c(C)sc3n(CC(=O)Nc3ccc(CC)cc3)c2=O)cc1	?	-22%	.	.	.
O=C1c2ccccc2C(=O)N1c1ccccc1	1%	7%	9%	7%	-19
Cc1noc(C)c1NC(=O)Nc1ccc2c(c1)C(=O)N([C@H](C)CO)C[C@H](C)[C@@H](CN(C)C(=O)Nc1c(C)noc1C)O2	-18%	2%	18%	22%	13
COC(=O)[C@@]12C[C@@H](CC(=O)NCC34CC5CC(CC(C5)C3)C4)C(=O)N(CCc3ccc(OC)c(OC)c3)C1=CCC(C)(C)C2	16µM*	15µM*	?	?	-98*
COc1ccccc1C=NN=C(NN=Cc1ccccc1OC)NN=Cc1ccccc1OC	?	?	?	?	-82*
Cc1ccc(CSc2nnc(CCCCCNC(=O)OC(C)(C)C)o2)cc1	23µM*	18µM*	-14%	?	?
CN(C)S(=O)(=O)c1cc(NC(=O)CSc2ncc(C(F)(F)F)cc2Cl)ccc1Cl	15µM*	16µM*	?	?	-82*
CCOc1ccccc1CNC(=O)CN1C(=O)c2cccnc2Oc2ccc(Cl)cc21	?	16µM*	.	.	.
CN(C)C(=O)CCc1ccc2c3c([nH]c2c1)[C@]1(CCC2CCCC2)[C@@H](C(=O)N2CCOCC2)C[C@H](CC(=O)NCCC2=CCCCC2)C(=O)N1CC3	23µM*	23µM*	-22%	?	21
Cc1cc(C)c(S(=O)(=O)Nc2ccccc2C(F)(F)F)c(C)c1	-7%	-12%	.	.	.
CCOc1ccc(-n2c(SCC(=O)Nc3ccc(CC)cc3)nc3c(oc4ccccc43)c2=O)cc1	1%	?	.	.	.
Brc1ccc2ncnc(NCc3ccccc3)c2c1	7.3µM*	8.2µM*	?	0%[9.24 µM]	?
O=C(Nc1cccc(-c2nc3ncccc3o2)c1)c1sc2ccccc2c1Cl	10µM*	?	13%	10%	5
Cc1cc(C(=O)NP(=O)(N2CCOCC2)N2CCOCC2)c(C)n1-c1ccc(Br)cc1	-18%	-26%	0%	3%	5
Cc1ccc(CNC(=O)C(CC(C)C)OC(=O)c2ccco2)cc1 (configuration not stated)	2%	-19%	0%	-2%	-2
CCCCN(CC)CCCNC(=O)c1cc2c(=O)n(C)c3ccccc3c2n1C	?	?	-5%	-21%	-73*

Screening data (PubChem BioAssay)
